These results are taken from PubChem BioAssay (NCATS).

Molecules are shown by their SMILES. Results filed as inconclusive are left out. A call without a number means that no potency is given here. Active and inactive are the calls of the source. Calls follow the shape of the dose curve; as a rule, active = well fitted inhibition curve with a large enough effect; inconclusive = small, poorly fitted or top-dose-only effect; inactive = flat fitted curve, though single readings scatter.

This test deals with Aldehyde dehydrogenase, mitochondrial (Homo sapiens) (UniProt P05091). Description: qHTS for Inhibitors of the Aldehyde Dehydrogenase Family (ALDH2) Primary screen (AID 2061308). Also: nearly all actives have a fitted effect of over 55% in size. Conditions: ALDH2 enzyme inhibition qHTS, 1536-well; series mostly up to 56 µM. For orientation: qHTS replaces the single test concentration by a dilution series.
Regarding `O=C(O)c1ccnc2cc(C(OCCN3CCCCC3)c3ccccc3Cl)[nH]c12` (centres undefined), the Potency result is “inactive”.
For `CC(C)[C@H]1OC(=O)[C@H](Cc2ccccc2)N(C)C(=O)[C@@H](C(C)C)OC(=O)[C@H](Cc2ccccc2)N(C)C(=O)[C@@H](C(C)C)OC(=O)[C@H](Cc2ccccc2)N(C)C1=O` the value was “inactive”; for `Cc1nn2c(=O)cc(N3CCNCC3)nc2s1`, “inactive”.
Next, `CC[C@H]1C2CC3[C@@H]4N(C)c5ccccc5[C@]45C[C@@H]([C@H]2[C@H]5O)N3[C@H]1O`: “inactive”; `S=P(c1ccccc1)(c1ccccc1)c1cnc2ccccn12`: “inactive”.
Next, `CC[C@H]1C[C@H]2[C@@H]3CCC4=CC(=O)CC[C@@H]4[C@H]3CC[C@]2(C)[C@H]1O`: “inactive”; `CCCc1ccc(NC(=O)c2ccc3c(c2)NC(=O)CS3)cc1`: “inactive”; `C[C@H]1C/C=C/[C@H]2[C@@H]3O[C@]3(C)[C@@H](C)[C@H]3[C@H](Cc4ccccc4)NC(=O)[C@]32OC(=O)O/C=C/[C@@](C)(O)C1=O`: “inactive”.
`Oc1cccc2cc(N3CCNCC3)cnc12`: the Potency entry was “inactive”.
For `COC1CCCC(C)OC(=O)Cc2cc(O)cc(O)c2C(=O)C1` (centres undefined) the value was “inactive”; for `O=C(Nc1ncc(Cc2ccc(C(F)(F)F)cc2)s1)c1cnc(-c2ccccc2)o1`, “inactive”.
`Cc1c(P(=S)(c2ccccc2)c2ccccc2)c2ccccc2n1C`: the Potency entry was “inactive”.
As for `CCOc1ccc(CCNC(=O)c2cc3ccccc3n2CCN2CCOCC2)cc1OCC`, the Potency result was “inactive”.
On to `C=C1[C@@H](C)C2[C@H](Cc3ccccc3)NC(=O)[C@@]23C(/C=C/C[C@H](C)C[C@@](C)(O)/C=C/[C@@H]3OC(C)=O)[C@@H]1O` (some centres undefined), for which the Potency result is “inactive”.
For `Cc1cccc2nc(NC3=NC(c4[nH]ncc4Cl)C4=C(CCCC4=O)N3)oc12` (centres undefined) the value was “inactive”; for `C[C@@H]1O[C@@H](O[C@H]2CC[C@@]3(C)C(CC[C@@H]4C3CC[C@]3(C)[C@@H](C5=CC(=O)OC5)CC[C@]43O)C2)[C@H](O[C@@H]2O[C@H](CO)[C@@H](O)[C@H](O)[C@H]2O)[C@H](O)[C@H]1O` (some centres undefined), “inactive”.
As for `CCOc1ccc(CCNC(=O)c2ccc(Oc3ccccc3)cc2)cc1OCC`, the Potency result is “inactive”.
For `C=C(CO)C(=O)O[C@H]1CC(=C)[C@@H]2C[C@H](O)C(=C)[C@@H]2[C@H]2OC(=O)C(=C)[C@@H]21` the value was “inactive”; for `COC1CC(O[C@H]2CC[C@]3(C=O)C4CC[C@]5(C)[C@@H](C6=CC(=O)OC6)CC[C@]5(O)[C@@H]4CC[C@]3(O)C2)OC(C)C1O[C@@H]1O[C@H](CO)[C@@H](O)[C@H](O)[C@H]1O` (some centres undefined), “inactive”; for `CCOc1ccc(CCNC(=O)c2cc3sccc3n2CCN(C)C)cc1OCC`, “inactive”.
For `Cc1nnc2n1-c1sc(CCc3ccc(CC(C)C)cc3)cc1C(c1ccccc1Cl)=NC2C` (centres undefined) the value was “inactive”; for `C/C=C(\C)C(=O)O[C@@H]1[C@@H](C)[C@]2(O)C3C=C(C)C(=O)[C@@]3(O)CC(CO)=C[C@H]2C2C(C)(C)[C@@]21OC(=O)C(C)CC` (some centres undefined), “inactive”.
Next, `CCOc1ccc(CCNC(=O)c2cc3sccc3n2Cc2ccc(F)cc2F)cc1OCC`: “inactive”.
As for `Cc1ccccc1[C@@H](C(=O)NC1CCCCC1)N(C(=O)Cn1ccnc1C)c1cccc(F)c1`, the Potency result is “inactive”.
Next, `C[C@H]1O[C@@H](O[C@H]2C[C@@H](O)[C@]3(CO)C4C(CC[C@]3(O)C2)[C@@]2(O)CC[C@H](C3=CC(=O)OC3)[C@@]2(C)C[C@H]4O)[C@@H](O)[C@@H](O)[C@H]1O` (some centres undefined): “inactive”; `O=S(=O)(Nc1ccccc1)c1ccc(NCc2ccc(Br)cc2O)cc1`: “inactive”.
Next, `CN1Cc2c(ccc3c2OCO3)[C@@H]2[C@H]1c1cc3c(cc1C[C@@H]2O)OCO3`: “inactive”; `O=C(Nc1ncc(Cc2ccc(C(F)(F)F)cc2)s1)c1cn(-c2ccccc2)cn1`: “inactive”; `COC(=O)C12C(=O)C(C)(O)C(=O)C1(C)C(C)=CC1C3(C=O)CCC(OC(C)=O)C(C)(C)C3CCC12C` (centres undefined): “inactive”.
For `COc1cccc(CNc2ccc(C(=O)Nc3nccs3)cc2)c1O` the value was “inactive”; for `CO[C@H]1[C@H](O)[C@H](O[C@H]2CC[C@]3(C)C4CC[C@]5(C)[C@H](C6=CC(=O)OC6)CC[C@]5(O)C4CC[C@@H]3C2)O[C@@H](C)[C@@H]1O` (some centres undefined), “inactive”.
On to `C[C@@H]1[C@H](O)[C@@H](C)/C=C/C=C/CC/C=C/C=C/C=C/C=C/[C@H](O[C@H]2O[C@@H](C)[C@H](O)[C@@H](N)[C@H]2O)C[C@@H]2O[C@](O)(C[C@@H](O)[C@H](O)CC[C@@H](O)C[C@@H](O)C[C@@H](O)CC(=O)O[C@H]1C)C[C@H](O)[C@H]2C(=O)O`, for which the Potency entry is “inactive”.
`Cc1c(P(=S)(c2ccccc2)c2ccccc2)[n+]2ccccc2n1C`: the Potency result is “inactive”.
For `C=C1[C@@H](C)[C@H]2[C@H](Cc3ccccc3)NC(=O)[C@]23[C@H](OC(C)=O)/C=C/[C@](C)(O)C(=O)[C@@H](C)C/C=C/[C@H]3[C@@H]1O` the value was “inactive”.
Regarding `CC1=C2C(=O)C3[C@@H](CC=C4C[C@@H](O)CC[C@@]43C)[C@@H]2CC[C@]12O[C@@H]1C[C@H](C)CN[C@H]1[C@H]2C` (some centres undefined), the Potency result is “inactive”.
For `CO[C@@H]1C[C@H](O[C@H]2CC[C@@]3(C)C(CCC4C3CC[C@]3(C)[C@@H](C5=CC(=O)OC5)[C@@H](OC(C)=O)CC43O)C2)O[C@H](C)[C@@H]1O[C@H]1O[C@H](CO[C@@H]2O[C@H](CO)[C@@H](O)[C@H](O)[C@H]2O)[C@@H](O)[C@H](O)[C@H]1O` (some centres undefined) the value was “inactive”; for `Cc1[nH]c2ccccc2c1P(=S)(c1ccccc1)c1ccccc1`, “inactive”; for `CC(=O)O[C@H]1C(=O)[C@]2(C)C(O)C[C@H]3OC[C@@]3(OC(C)=O)[C@H]2[C@H](OC(=O)c2ccccc2)[C@]2(O)C[C@H](O)C(C)=C1C2(C)C` (some centres undefined), “inactive”.
Next, `CC1=C(C(=O)Nc2nncs2)C(c2nn(C)cc2Cl)N=C(Nc2nc3ccccc3o2)N1` (centres undefined): “inactive”.
